# Laboratory results taken from the supplement of paper PMC8728848.
# This is one part of a sample in which the strongest signals are shown more often than they occur.
# Assays:
# Assay in all cases: glycan array binding signal (z-score within array); higher = stronger binding
# Conditions in all cases: glycan notation: IUPAC condensed, linker removed
# [1] = biological target: Gal(b1-4)GlcNAc(b1-3)Gal(b1-4)GlcNAc(b1-2)[Gal(b1-4)GlcNAc(b1-3)Gal(b1-4)GlcNAc(b1-6)]Man(a1-6)[Gal(b1-4)GlcNAc(b1-3)Gal(b1-4)GlcNAc(b1-2)Man(a1-3)]Man(b1-4)GlcNAc(b1-4)GlcNAc
# Procedure, shortened: (§1)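 Negative Z-scores can be read as non-binding. The Z-score is calculated within each array and then averaged across arrays of one protein sequence at different concentrations or buffers and across linkers. Arrays, 3228 in all, were curated from the Consortium for Functional Glycomics database and kept only where the protein sequence was available.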
# [2] = biological target: Gal(b1-4)GlcNAc(b1-3)Gal(b1-4)GlcNAc(b1-3)Gal(b1-4)GlcNAc(b1-2)Man(a1-3)[Gal(b1-4)GlcNAc(b1-3)Gal(b1-4)GlcNAc(b1-3)Gal(b1-4)GlcNAc(b1-2)Man(a1-6)]Man(b1-4)GlcNAc(b1-4)[Fuc(a1-6)]GlcNAc
# Procedure, shortened: as §1
# [3] = biological target: Gal(b1-4)GlcNAc(b1-3)Gal(b1-4)GlcNAc(b1-3)Gal(b1-4)GlcNAc(b1-3)Gal(b1-4)GlcNAc(b1-2)Man(a1-3)[Gal(b1-4)GlcNAc(b1-3)Gal(b1-4)GlcNAc(b1-3)Gal(b1-4)GlcNAc(b1-3)Gal(b1-4)GlcNAc(b1-2)Man(a1-6)]Man(b1-4)GlcNAc(b1-4)[Fuc(a1-6)]GlcNAc
# Procedure, shortened: as §1
# [4] = biological target: Gal(b1-4)GlcNAc(b1-3)Gal(b1-4)GlcNAc(b1-3)Gal(b1-4)GlcNAc(b1-3)Gal(b1-4)GlcNAc(b1-3)Gal(b1-4)GlcNAc(b1-2)[Gal(b1-4)GlcNAc(b1-3)Gal(b1-4)GlcNAc(b1-3)Gal(b1-4)GlcNAc(b1-3)Gal(b1-4)GlcNAc(b1-3)Gal(b1-4)GlcNAc(b1-6)]Man(a1-6)[Gal(b1-4)GlcNAc(b1-3)Gal(b1-4)GlcNAc(b1-3)Gal(b1-4)GlcNAc(b1-3)Gal(b1-4)GlcNAc(b1-3)Gal(b1-4)GlcNAc(b1-2)Man(a1-3)]Man(b1-4)GlcNAc(b1-4)[Fuc(a1-6)]GlcNAc
# Procedure, shortened: as §1
# [5] = biological target: Gal(b1-4)GlcNAc(b1-3)Gal(b1-4)GlcNAc(b1-6)[Gal(b1-3)]GalNAc
# Procedure, shortened: as §1
# GalNAc(b1-4)Gal(b1-4)Glc = biological target: GalNAc(b1-4)Gal(b1-4)Glc
# Procedure, shortened: as §1
# GalNAc(b1-4)GlcNAc = biological target: GalNAc(b1-4)GlcNAc
# Procedure, shortened: as §1
# [6] = biological target: GalNAc(b1-4)GlcNAc(b1-2)Man(a1-3)[GalNAc(b1-4)GlcNAc(b1-2)Man(a1-6)]Man(b1-4)GlcNAc(b1-4)GlcNAc
# Procedure, shortened: as §1
# [7] = biological target: GalNAc3S(b1-4)[Fuc(a1-3)]GlcNAc
# Procedure, shortened: as §1
# GalNAc6S(b1-4)GlcNAc = biological target: GalNAc6S(b1-4)GlcNAc
# Procedure, shortened: as §1
# [8] = biological target: GlcA3S(b1-3)Gal(b1-4)GlcNAc(b1-2)Man
# Procedure, shortened: as §1
# [9] = biological target: GlcNAc(a1-4)Gal(b1-4)GlcNAc(b1-3)Gal(b1-4)Glc
# Procedure, shortened: as §1
# [10] = biological target: GlcNAc(b1-2)[GlcNAc(b1-4)]Man(a1-3)[GlcNAc(b1-2)Man(a1-6)]Man(b1-4)GlcNAc(b1-4)GlcNAc
# Procedure, shortened: as §1
# [11] = biological target: GlcNAc(b1-3)Gal(b1-4)GlcNAc(b1-2)Man(a1-3)[GlcNAc(b1-3)Gal(b1-4)GlcNAc(b1-2)Man(a1-6)]Man(b1-4)GlcNAc(b1-4)[Fuc(a1-6)]GlcNAc
# Procedure, shortened: as §1
# GlcNAc(b1-3)GalNAc = biological target: GlcNAc(b1-3)GalNAc
# Procedure, shortened: as §1
# GlcNAc(b1-3)Man = biological target: GlcNAc(b1-3)Man
# Procedure, shortened: as §1
# [12] = biological target: GlcNAc(b1-4)Gal(b1-4)GlcNAc
# Procedure, shortened: as §1
# Man(a1-6)Man = biological target: Man(a1-6)Man
# Procedure, shortened: as §1
# [13] = biological target: Neu5Ac(a2-3)Gal(b1-3)GalNAc
# Procedure, shortened: as §1
# [14] = biological target: Neu5Ac(a2-3)Gal(b1-3)GlcNAc(b1-2)Man(a1-3)[Neu5Ac(a2-3)Gal(b1-3)GlcNAc(b1-2)Man(a1-6)]Man(b1-4)GlcNAc(b1-4)GlcNAc
# Procedure, shortened: as §1
# [15] = biological target: Neu5Ac(a2-3)Gal(b1-3)GlcNAc(b1-3)GalNAc
# Procedure, shortened: as §1
# [16] = biological target: Neu5Ac(a2-3)Gal(b1-3)[Fuc(a1-4)]GlcNAc(b1-3)Gal(b1-3)[Fuc(a1-4)]GlcNAc
# Procedure, shortened: as §1
# [17] = biological target: Neu5Ac(a2-3)Gal(b1-3)[Neu5Ac(a2-6)]GlcNAc(b1-3)[Fuc(a1-3)[Gal(b1-4)]GlcNAc(b1-6)]Gal(b1-4)Glc
# Procedure, shortened: as §1
# Neu5Ac(a2-3)Gal(b1-4)Glc = biological target: Neu5Ac(a2-3)Gal(b1-4)Glc
# Procedure, shortened: as §1
# [18] = biological target: Neu5Ac(a2-3)Gal(b1-4)GlcNAc(b1-3)Gal(b1-4)GlcNAc(b1-3)Gal(b1-4)GlcNAc
# Procedure, shortened: as §1
# [19] = biological target: Neu5Ac(a2-6)Gal(b1-3)GlcNAc(b1-3)[Gal(b1-4)GlcNAc(b1-6)]Gal(b1-4)Glc
# Procedure, shortened: as §1
# [20] = biological target: Neu5Ac(a2-8)Neu5Ac(a2-3)Gal(b1-4)GlcNAc
# Procedure, shortened: as §1
# [21] = biological target: Neu5Ac(a2-8)Neu5Ac(a2-8)Neu5Ac
# Procedure, shortened: as §1
# [22] = biological target: Neu5Gc(a2-3)Gal(b1-4)GlcNAc
# Procedure, shortened: as §1
# [23] = biological target: Neu5Gc(a2-6)Gal(b1-4)GlcNAc
# Procedure, shortened: as §1
binder,measurement,setting,value
SabA (Helicobacter pylori) (protein) MGSSHHHHHHSSGLVPRGSHMENLYFQGEDNGFFVSAGYQIGEAVQMVKNTGELKNLNEKYEQLSQYLNQVASLKQSIQNANNIELVNSSLNYLKSFTNNNYNSTTQSPIFNAVQAVITSVLGFWSLYAGNYFTFFVGKKVGDSGQPASVQGNPPFKTIIENCSGIENCAMDQTTYDKMKKLAEDLQAAQTNSATKGNNLCALSGCAATDSTSNPPNSTVSNALNLAQQLMDLIANTKTAMMWKNIVISGVSNTSGAITSTNYPTQYAVFNNIKAMIPILQQAVTLSQSNHTLSASLQAQATGSQTNPKFAKDIYTFAQNQKQVISYAQDIFNLFNSIPAEQYKYLEKAYLKIPNAGSTPTNPYRQVVNLNQEVQTIKNNVSYYGNRVDAALSVARDVYNLKSNQAEIVTAYNDAKTLSEEISKLPHNQVNTKDIVTLPYDKNAPAAGQSNYQINPEQQSNLNQALAAMSNNPFKKVGMISSQNNNGA,glycan array binding signal (z-score),[1],2.39
same,glycan array binding signal (z-score),[2],-0.537
same,glycan array binding signal (z-score),[3],0.132
same,glycan array binding signal (z-score),[4],-0.103
same,glycan array binding signal (z-score),[5],-0.494
same,glycan array binding signal (z-score),GalNAc(b1-4)Gal(b1-4)Glc,1.6
same,glycan array binding signal (z-score),GalNAc(b1-4)GlcNAc,0.676
same,glycan array binding signal (z-score),[6],2.98
same,glycan array binding signal (z-score),[7],-0.298
same,glycan array binding signal (z-score),GalNAc6S(b1-4)GlcNAc,0.834
same,glycan array binding signal (z-score),[8],-0.867
same,glycan array binding signal (z-score),[9],-0.716
same,glycan array binding signal (z-score),[10],-0.287
same,glycan array binding signal (z-score),[11],0.826
same,glycan array binding signal (z-score),GlcNAc(b1-3)GalNAc,0.191
same,glycan array binding signal (z-score),GlcNAc(b1-3)Man,1.69
same,glycan array binding signal (z-score),[12],-0.173
same,glycan array binding signal (z-score),Man(a1-6)Man,-0.738
same,glycan array binding signal (z-score),[13],0.965
same,glycan array binding signal (z-score),[14],1.79
same,glycan array binding signal (z-score),[15],-0.131
same,glycan array binding signal (z-score),[16],0.27
same,glycan array binding signal (z-score),[17],-0.626
same,glycan array binding signal (z-score),Neu5Ac(a2-3)Gal(b1-4)Glc,2.88
same,glycan array binding signal (z-score),[18],0.051
same,glycan array binding signal (z-score),[19],-0.762
same,glycan array binding signal (z-score),[20],-0.714
same,glycan array binding signal (z-score),[21],-0.39
same,glycan array binding signal (z-score),[22],-0.614
same,glycan array binding signal (z-score),[23],0.779
